Source: PubChem BioAssay (National Center for Advancing Translational Sciences (NCATS))
Mito fusion yeast = blocks mitochondrial division or promotes mitochondrial fusion | S. cerevisiae fusion-defective mutant growth rescue, CellTiterGlo 48 h | Potency, µM (top dose mostly 46.1 µM), actives largely listed as activators | actives 0.23% (n = 320,000) | AID 485298; further: nearly all actives have a fitted effect of over 45% in size
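Read-out: ATP-based luminescence (CellTiterGlo, 10 min ambient) reporting growth of fusion-defective ts yeast after 48 hours at 37C on glycerol/ethanol YPEG medium in the presence of compound.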
TDP43 rescue = TDP-43 toxicity inhibition in yeast; TDP-43 expressing yeast growth rescue, BacTiter-Glo, 24 h; Potency, µM (titrated, usually from 46.1 µM), most hits filed as activators; actives 1.8% (n = 410,000); further: nearly all actives have a fitted effect of over 50% in size
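Cell-based yeast growth screen: TDP-43 expression induced in galactose, inoculum OD600=0.02 after raffinose pregrowth to mid-log. Read-out BacTiter-Glo luminescence at 24 hr, 30 deg C; inhibition of toxicity seen as signal increase.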
Abeta yeast res = compounds reversing amyloid beta toxicity in yeast. Potency, µM (titrated, usually from 46.1 µM), usual class: activators. actives 0.063% (n = 410,000). yeast expressing A-beta42, growth rescue, OD600, 48 h; response scale: 0% DMSO, 100% iron-clioquinol control; further: nearly all actives have a fitted effect of over 55% in size
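Growth rescue measured by 600 nm absorbance after 48 h yeast culture at 30 C with compound. Values normalized between DMSO and an equimolar ferric chloride plus clioquinol control.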
aSyn yeast inh = inhibitors of alpha-synuclein toxicity in yeast; Yeast expressing alpha-synuclein, growth rescue, BacTiter-Glo, 24 h; Potency, µM (doses to about 46.1 µM), hits mostly activators; AID 652106; actives 0.14% (n = 370,000); further: nearly all actives have a fitted effect of over 65% in size
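Readout is rescue of growth in alpha-synuclein-expressing yeast, so inhibitors of toxicity appear as activators. Growth after 24 hr at 30 deg C in galactose medium is quantified by luminescence.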
FUS suppressor = rescues growth of FUS-expressing yeast; S. cerevisiae FUS-expressing, growth rescue, OD600, 24 h; Potency, µM (highest dose often 76.6 µM), actives largely listed as activators; actives 0.24% (n = 390,000); further: nearly all actives have a fitted effect of over 55% in size
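Steps: raffinose overnight preculture; dilution to OD 0.005 in 2% galactose minimal medium; compound addition (concentration series); 24hr at 30C, 99% humidity; absorbance read at 600 nm.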
A number is an active result; - = inactive; ? = inconclusive; . = no result given; ! = not active in a repeat. An excerpt weighted towards active compounds, which were near 2.2% of everything screened. The call rests on the fitted dose curve; in most records, active means well fitted curve in the direction sought with a large enough effect; inconclusive means small, poorly fitted or top-dose-only effect, or another doubt; inactive means no such curve, though single readings can be large; an effect the other way counts as inactive or inconclusive.

SMILES	Mito fusion yeast	TDP43 rescue	Abeta yeast res	aSyn yeast inh	FUS suppressor
Cc1ccc(-n2ncc3c(NC4CCCCC4)ncnc32)cc1	.	-	-	.	-
Cc1cc(OCC(=O)N(C)Cc2ccccc2)ccc1Br	-	-	?	-	-
Cc1ccc2nc(N3CCCCC3)c(C=O)c(=O)n2c1	-	.	.	.	.
COc1cc2nc(N3CCOCC3)nc(NC3CCN(C)CC3)c2cc1OC	.	.	.	-	.
Cc1cc(OCC(=O)N(C)Cc2ccccc2)ccc1Cl	-	11µM	-	-	-
Cc1ccc(C(=O)Oc2ccc(Cl)c3cccnc23)cc1[N+](=O)[O-]	-	?	-	-	.
O=S(=O)(NCCSCc1ccc(Cl)cc1Cl)c1ccc2c(c1)OCCO2	-	?	-	-	-
O=C(NCc1ccccc1F)c1sc2ncccc2c1-n1cccc1	.	20µM	-	.	-
O=C(Nc1ccc(C(F)(F)F)cc1)C1CCN(c2cnccn2)CC1	-	15.8µM!	-	-	-
CCOC(=O)[C@@H]1[C@H]2COc3ccc(Br)cc3[C@H]2N2C(=O)N(c3ccc(C)cc3)C(=O)[C@]12C	-	-	-	-	22µM
N#Cc1c([N+](=O)[O-])cc([N+](=O)[O-])cc1S(=O)(=O)Cc1ccccc1	-	11.2µM	-	-	.
CCCCS(=O)(=O)c1oc(-c2ccc(F)cc2)nc1S(=O)(=O)c1ccccc1	.	14.1µM	-	.	-
COc1ccc(C(=O)CC2(C(=O)O)CCCCC2)cc1	-	16µM	-	-	-
C=CCN(C)C(C#Cc1ccccc1)c1ccccc1C(F)(F)F (stereo not drawn)	.	.	.	.	-
O=C(O)Cn1cc(C(=O)c2ccco2)c2ccccc21	-	-	-	-	-
CCOc1cc(/C=N/NS(=O)(=O)c2ccccc2)ccc1OS(=O)(=O)c1ccc(C)cc1	-	-	-	-	-
Cc1ccc(F)cc1C(=O)N1CCCC(c2cc(C(=O)Nc3ccccc3)no2)C1 (stereo not drawn)	.	35µM	-	?	-
COc1ccc(N(CCN2C(=O)c3ccccc3C2=O)C(=O)c2cccc([N+](=O)[O-])c2)cc1	-	11µM	-	-	-
CCN(CCCNC(=O)c1cc2cc3cc(C)ccc3nc2s1)c1cccc(C)c1	.	-	-	.	32µM
N#Cc1ccc(/C=C2\CC3(OC(=O)c4ccc(Cl)cc4)CCCN2C3)cc1 (stereo not drawn)	.	.	.	.	-
CCc1ccc(CCNC(=O)OC2CC3CC2[C@H]2CCCCN2C3)cc1 (stereo partly drawn)	.	.	.	.	-
COC(=O)C1CCN(C(=O)COc2cc3sc(C)nc3c3sccc23)CC1	-	20µM	-	-	-
COc1ccc(/C=C2\CC3(OC(=O)C4CCCC4)CCCN2C3)cc1 (stereo not drawn)	.	.	.	.	-
O=[N+]([O-])c1cccc(S(=O)(=O)NCC2CC3CCC2C3)c1 (stereo not drawn)	-	11µM	-	-	-
O=C(NCCc1ccccc1)c1sc2ncccc2c1-n1cccc1	.	22µM	-	.	-
SMILES	Mito fusion yeast	TDP43 rescue	Abeta yeast res	aSyn yeast inh	FUS suppressor
Fc1ccc(-c2nc(-c3c[nH]c4ccccc34)cs2)cc1	.	.	.	-	.
O=C(OCCN1C(=O)c2ccccc2C1=O)c1cc(=O)[nH]c2ccccc12	-	-	-	-	-
CC(O/N=C(\N)c1ccccc1)C(=O)Nc1cccc(C(F)(F)F)c1 (stereo not drawn)	.	12.6µM	-	-	-
COc1ccc(C(C)=O)cc1COC(=O)c1c(C)noc1C	-	16µM	-	-	-
CCCC(=O)NC(=S)Nc1cccc(NC(=O)c2ccccc2Cl)c1	-	11µM	-	-	-
Nc1[nH]c(C(=O)c2ccccc2)c(-c2ccc3ccccc3c2)c1C(=O)NCCc1ccc(Cl)cc1	.	.	.	.	-
Cc1ccc2c(c1)CCCN2C(=O)c1ccoc1C	-	-	-	-	5.6µM
COc1ccccc1NC(=O)COC(=O)c1c(C)nn(-c2ccccc2)c1C	-	18µM	-	-	-
COC(=O)c1ccc(CNC(=O)COC(=O)CCC(=O)c2ccc(F)cc2)cc1	.	-	-	-	.
C#Cc1ccc(NC(=O)C2(C)CCN2C(=O)Cc2ccc(C(C)C)cc2)cc1 (stereo not drawn)	.	35µM	-	-	-
CCCCN1CN2Cc3cc(OC)ccc3C2CS1(=O)=O (stereo not drawn)	.	.	.	.	-
Cc1cc(C(=O)COC(=O)C2=NNC(=O)CC2)c(C)n1CCc1ccccc1	-	-	-	-	-
COc1ccc(S(=O)(=O)Nc2cccc3c2O[C@H](CN(C)S(=O)(=O)c2ccccc2)[C@@H](C)CN([C@H](C)CO)C3=O)cc1	.	-	-	-	16µM
COc1ccc(Cn2cc(COC(=O)NCCc3c[nH]c4ccccc34)nn2)cc1	.	.	.	.	-
COc1ccc(S(=O)(=O)Nc2cccc3c2O[C@H](CN(C)Cc2ccc(-c4ccccc4)cc2)[C@@H](C)CN([C@H](C)CO)C3=O)cc1	.	-	-	-	25µM
COC(=O)[C@]12C[C@H](CC(=O)NCc3cccc(C(F)(F)F)c3)C(=O)N(Cc3ccco3)C1=C[C@H](C1CCCC1)O[C@@H]2C	.	.	.	.	4.47µM
CCOc1cc(/C=N/NC(=O)CN2CCCCC2)ccc1OCc1cccc(Cl)c1	-	13µM	-	-	.
FC(F)(F)c1cc(-c2ccco2)nc(NCc2cccs2)n1	-	20µM	-	-	-
COc1cc(C(O)c2nc(-c3ccc(F)cc3OC)cs2)ccc1F (stereo not drawn)	.	25µM	-	?	-
Cc1nc2cc(Cl)c(Cl)cc2n1-c1ccccn1	-	12.6µM	-	-	-
COc1ccccc1CC(=O)N1CCN(c2ccccc2)CC1	-	-	-	-	-
CCCCCCC(=O)n1ccc2ccc(-c3ccc4ccn(Cc5ccc(OC)cc5)c4c3)cc21	.	.	.	.	-
Fc1ccccc1Nc1ncnc2c1nnn2Cc1ccccc1	-	11µM	?	-	-
COc1cc(NC(=O)NC2CCCCN(Cc3cccc(Cl)c3)C2=O)cc(OC)c1 (stereo not drawn)	.	.	.	.	-
CC(Oc1cccnc1[N+](=O)[O-])C(=O)Nc1ccc(Cl)cn1 (stereo not drawn)	-	-	-	-	-
CCOC(=O)c1nnc(-c2cccs2)nc1Oc1ccccc1C(=O)OC	-	-	-	-	-
CCOc1cc(/C=N/NC(=O)c2nn(C)cc2Br)ccc1OCc1ccccc1Cl	4µM	-	-	?	.
COc1ccc(S(=O)(=O)Nc2noc3ccccc23)cc1	-	11.2µM	-	-	-
CC(Oc1cc2oc(=O)c3c(c2cc1Cl)CCC3)C(=O)NCc1ccncc1 (stereo not drawn)	-	-	-	-	-
